Source: PubChem BioAssay (National Center for Advancing Translational Sciences (NCATS))
RECQ1 inh-1 – blocks DNA unwinding by human RECQ1. 240,000 compounds, 0.54% hits. RECQ1 DNA unwinding, red fluorescence kinetic read. Potency, µM (doses to about 57.3 µM), inactives show at the highest dose activity, negative = inhibition, actives largely listed as inhibitors. AID 2549;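 note: plate controls were vehicle for no effect and no enzyme for full effect; nearly all actives have a fitted effect of over 30% in size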
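RECQ1T1 50 nM; forked duplex (20 bp + 30-nt ss tails) 200 nM, ATP 2 mM final; pH 8.0, 2 mM MgCl2, 2.5 ug/ml poly(dI-dC); 15 min compound preincubation; discontinuous kinetic read over 2 h at RT.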
BLM inh – inhibitors of human Bloom syndrome helicase BLM; Potency, µM (doses to about 56.1 µM), inactives show at the top dose activity change, negative = inhibition, hits mostly inhibitors; AID 2528; recombinant BLM DNA unwinding, fluorescence dequenching; 350,000 compounds, 0.2% hits;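 note: plate controls were vehicle for no effect and no enzyme for full effect; nearly all actives have a fitted effect of over 35% in size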
TDP1 inh – blocks human tyrosyl-DNA phosphodiesterase 1 | Q9NUW8 | recombinant TDP1, AlphaScreen DNA substrate cleavage | Potency, µM (series often up to 130 µM), for the others: at the highest dose activity change, negative = inhibition, actives largely listed as inhibitors | 350,000 compounds, 0.28% hits | AID 485290; note: % is set by controls: 0 for no effect and ±100 for the full control effect; nearly all actives have a fitted effect of over 40% in size
Target sequence (Q9NUW8 whole entry, looked up): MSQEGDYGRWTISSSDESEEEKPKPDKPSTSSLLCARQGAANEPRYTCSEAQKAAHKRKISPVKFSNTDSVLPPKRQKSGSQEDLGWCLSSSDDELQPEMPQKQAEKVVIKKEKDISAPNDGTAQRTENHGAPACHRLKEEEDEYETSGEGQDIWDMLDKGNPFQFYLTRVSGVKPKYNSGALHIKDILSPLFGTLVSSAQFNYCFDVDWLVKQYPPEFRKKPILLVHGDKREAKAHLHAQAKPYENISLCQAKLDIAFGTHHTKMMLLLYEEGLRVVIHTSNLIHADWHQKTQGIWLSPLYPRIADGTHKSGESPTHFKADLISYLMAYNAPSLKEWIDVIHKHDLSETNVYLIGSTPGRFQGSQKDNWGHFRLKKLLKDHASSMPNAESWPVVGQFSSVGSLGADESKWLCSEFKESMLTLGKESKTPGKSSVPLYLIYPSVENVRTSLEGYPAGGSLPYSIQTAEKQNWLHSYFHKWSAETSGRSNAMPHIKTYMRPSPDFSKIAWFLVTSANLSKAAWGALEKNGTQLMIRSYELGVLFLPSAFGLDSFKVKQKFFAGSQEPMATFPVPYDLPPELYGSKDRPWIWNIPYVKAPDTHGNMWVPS
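Tdp1 1 nM final; 15 min RT w/ cpd; substrate 15 nM, 5 min; beads 10 ug/ml, 10 min; AlphaScreen read. Neg ctrl: no enzyme.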
L3MBTL1 inh-1 – L3MBTL1 (human) inhibition; Potency, µM (doses to about 57.1 µM), without a hit: at the top dose activity, negative = inhibition, actives largely listed as inhibitors; 230,000 compounds, 0.66% hits; AlphaScreen L3MBTL1–H3K9me1 peptide binding; Q9Y468; note: % is set by controls: 0 for no effect and ±100 for the full control effect; nearly all actives have a fitted effect of over 60% in size
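AlphaScreen assay: L3MBTL1 (50 nM final) was preincubated 30 min at room temperature with biotinylated H3(1-15)K9me1 peptide (75 nM final), then 30 min with library compounds; streptavidin donor and nickel chelate acceptor beads (10 ug/mL final) added, 30 min dark.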
APE1 inh – blocks human APE1 abasic DNA cleavage | P27695 | recombinant APE1, TAMRA/BHQ-2 abasic DNA cleavage fluorescence | Potency, µM (top dose mostly 65.8 µM), for inactives: at the highest dose activity change, negative = inhibition, usual class: inhibitors | 350,000 compounds, 0.35% hits | AID 2517;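 note: plate controls were vehicle for no effect and reference inhibitor for full effect; nearly all actives have a fitted effect of over 55% in size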
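Activity was derived from the fluorescence gain between first and third kinetic reads (60 s intervals, ex 525/em 598 nm) after 50 nM THF-abasic TAMRA/BHQ-2 duplex was added to 0.75 nM APE1 preincubated 15 min with compound.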
JMJD2E inh – JMJD2E (human) inhibition; 230,000 compounds, 1.6% hits; Potency, µM (doses to about 57.1 µM), for inactives: top-dose activity change, negative = inhibition, hits mostly inhibitors; JMJD2E catalytic domain, FDH-coupled NADH fluorescence (FDH is formaldehyde dehydrogenase);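 note: 0% = wells with enzyme and -100% = buffer wells without enzyme; nearly all actives have a fitted effect of over 50% in size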
RECQ1 inh-2 – blocks human RECQ1 DNA unwinding. Potency, µM (doses to about 119 µM), inactives show at the highest dose activity, negative = inhibition, hits mostly inhibitors. shares compounds with RECQ1 inh-1. AID 504841. 1,100 compounds, 15% hits. recombinant RECQ1 DNA unwinding, red fluorescence; note: % is set by controls: 0 for no effect and ±100 for the full control effect; nearly all actives have a fitted effect of over 50% in size
L3MBTL1 inh-2 – validation of human L3MBTL1 methyl-lysine binding inhibitors. shares compounds with L3MBTL1 inh-1. L3MBTL1 methyl-lysine binding inhibition, biochemical qHTS. Potency, µM, hits mostly inhibitors. 500 compounds, 91% hits. AID 540279; note: nearly all actives have a fitted effect of over 70% in size
AlphaScreen ctr2 – interferes with AlphaScreen signal in L3MBTL1 counterscreen. shares compounds with L3MBTL1 inh-1. AlphaScreen counterscreen, signal inhibition. Potency, µM (series often up to 57.1 µM), for inactives: at the top dose activity change, negative = inhibition, usual class: inhibitors. 500 tested, under 10 active; note: 0% is about no effect
* = called active by the depositor; i = inactive; ? = inconclusive; · = no result shown; [ ] = remark or other dose. Many of the other results were omitted from the sample, so hits are more common in it than they were. Unless noted, calls come from the whole dose curve; as a rule, active = well fitted curve in the direction sought with a large enough effect; inconclusive = small, poorly fitted or top-dose-only effect, or another doubt; inactive = no such curve, though single readings can be large; an effect the other way counts as inactive or inconclusive. Potency is the fitted concentration of half-maximal effect.

SMILES	RECQ1 inh-1	BLM inh	TDP1 inh	L3MBTL1 inh-1	APE1 inh	JMJD2E inh	RECQ1 inh-2	L3MBTL1 inh-2	AlphaScreen ctr2
COc1ccc(CNC(=O)c2ccc(-c3nc(CSc4ccc(C)cc4)c(C)o3)cc2)c(OC)c1	·	-5.6%	2.8%	·	·	·	·	·	·
COCCN(C(=O)COC(=O)Cc1coc2cc(C)ccc12)c1c(N)n(Cc2ccccc2)c(=O)[nH]c1=O	·	·	28.2µM*	25.1µM*	-33.4%	·	·	26.7*	1.2%
O=C1NC(=O)/C(=C\c2ccc(O)cc2O)S1	22.4µM*	-22.7%	·	3.98µM*	3.98µM*	15.8µM*	12.6µM*	1.68*	?
COC(=O)COc1ccc(C2Nc3c(Cl)ccc(C(=O)O)c3C3C=CCC32)cc1 (stereo not given)	28.2µM*	-6.4%	·	20µM*	?	?	?	16.8*	3.6%
COc1ccc(S(=O)(=O)/N=C2/NC(=O)/C(=C/c3ccco3)S2)cc1	?	4.5%	?	35.5µM*	?	?	-26.6%	18.9*	-1.3%
CCc1cnc2c(c1SCc1c(F)cccc1Cl)c(=O)n(C)c(=O)n2C	·	-1.6%	5.2%	·	·	·	·	·	·
COC(=O)c1c(C)[nH]c(C(=O)C(C)OC(=O)C2CC(=O)N(CCc3ccccc3)C2)c1C (stereo not given)	·	·	-11.5%[56.1 µM]	28.2µM*	0.5%	·	·	26.7*	4.6%
CC(=O)Nc1ccc(C(=O)OCC(=O)N2CCN(C(=O)c3ccco3)CC2)cc1	·	·	-1.8%[56.1 µM]	-6.1%	51.8%	·	·	·	·
COc1cc(/C=N/Nc2ccccc2[N+](=O)[O-])cc(OC)c1O	-9.0%	-3.8%	-2.5%	?	-8.2%	4.6%	·	·	·
CCOc1ccccc1CNC(=O)CCn1c(=O)c2cccn2c2ccc(F)cc21	·	-2.2%	1.3%	·	·	·	·	·	·
CSCCC(NS(=O)(=O)c1ccc(C)c(C(=O)O)c1)C(=O)O (stereo not given)	-13.0%	-6.8%	3.8%	8.91µM*	-1.8%	?	·	?	-5.4%
COc1ccc(C(=O)NCc2ccc3c(c2)CCN3C(=O)c2ccncc2)cc1	·	-0.7%	4.4%	·	·	·	·	·	·
COC(=O)[C@]1(Cc2ccccc2)N[C@H](c2ccc(-c3cc(C(C)=O)cs3)cc2)[C@@H]2C(=O)N(C)C(=O)[C@@H]21	·	·	·	3.1%	-2.3%	·	·	·	·
COc1ccccc1NC(=O)Cc1noc(CSc2cc(C)c3ccccc3n2)n1	?	-9.3%	4.6%	6.5%	4.0%	?	-15.8%	·	·
CCn1c(=O)c2cc(C(=O)NCCCN3CCN(C)CC3)sc2c2ccccc21	·	41.6%	1.2%	·	·	·	·	·	·
CCNC(=O)COC(=O)c1cc(-c2ccco2)nc2ccccc12	28.2µM*	?	?	25.1µM*	25.1µM*	?	?	4.23*	6.4%
COCCN(C(=O)COC(=O)c1cc2c(s1)CCC2)c1c(N)n(Cc2ccccc2)c(=O)[nH]c1=O	·	·	0.0%[0.505 µM]	2.51µM*	0.752µM*	·	·	0.844*	-2.3%
Cc1cc(C(=O)COC(=O)c2cc(Cl)c(O)c(Cl)c2)c(C)n1C	·	·	·	28.2µM*	-21.9%	·	·	4.74*	?
Cc1ccc(-c2ccc(/C=C3\SC(N4CCOCC4)=NC3=O)o2)cc1	i	-2.1%	4.6%	·	-9.6%	-15.4%	·	·	·
Cc1nn(-c2ccccc2)c2nc(-c3ccco3)cc(C(=O)O)c12	28.2µM*	24.9%	·	11.2µM*	?	?	-23.3%	1.06*	2.5%
